Results as given in PubChem BioAssay AID463075 (University of Pittsburgh Molecular Library Screening Center, 2010).
In all, about 220,000 compounds went through this assay and about 150 (0.068%) were called active.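 Rule for the calls: active = activation, meaning protection from cell death, of at least 50% relative to plate controls; inactive = activation below 50%.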 What follows is part of a selection rich in actives, with near analogues and random picks from the rest.

Experiment: rescue of FADD-deficient Jurkat cells from TNF-alpha death – single concentration, primary screen (AID 463075);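 note: necroptosis triggered by 40 ng/mL TNF-alpha added together with compound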
Conditions: Jurkat FADD-/- TNF necroptosis rescue, ATP luminescence, 24 h; at 10 µM; hits give high values; 0 = TNF only, 100 = no-TNF cells
With `Cc1c([N+](=O)[O-])c(N)nn1C` the activation (protection from cell death) was 0.221% (inactive).
With `COc1cccc(OCCCN2CCCCCC2)c1` the activation (protection from cell death) was 1.03% (inactive).
With `O=C(Nc1ccn(Cc2ccccc2)n1)c1cccc(F)c1` the activation (protection from cell death) was 3.16% (inactive).
In the case of `COC(=O)c1ccc(CN(c2ccccc2OC)S(=O)(=O)c2cccs2)o1`, the activation (protection from cell death) is reported as 0.0719% (inactive).
In the case of `CN1C(C)(C)CC(NC(=O)CCC(=O)NC2CC(C)(C)N(C)C(C)(C)C2)CC1(C)C`, the activation (protection from cell death) is reported as 0.679% (inactive).
For `Nc1c(-c2cccc(Cl)c2)cnn1-c1cccc([N+](=O)[O-])c1`, the activation (protection from cell death) was -1.25% (inactive).
In the case of `Cc1cccc(N=Nc2c(O)[nH]c3ccc(F)cc23)c1`, the activation (protection from cell death) is reported as 1.19% (inactive).
For `CC(C)CCN1NC2(CCC(C)CC2)NC1=S` (stereo not given), the activation (protection from cell death) was -1.55% (inactive).
With `Cc1nnc(NCCO)c2ccccc12` the activation (protection from cell death) was 2% (inactive).
For `Cc1cc(=O)oc2cc(OCC3CC(c4ccccc4Cl)=NO3)ccc12` (stereo not given), the activation (protection from cell death) was -15.7% (inactive).
In the case of `O=C(CS(=O)(=O)c1ccc(C(F)(F)F)cn1)NNC(=O)c1ccccc1`, the activation (protection from cell death) is reported as -0.488% (inactive).
With `CCCN=C1NC(=O)C(CC(=O)NCCc2ccc(OC)c(OC)c2)S1` (stereo not given) the activation (protection from cell death) was 1.06% (inactive).
For `N#Cc1c(N2CCCCC2)nc(N)c2c(N)nc(SCC(=O)O)cc12`, the activation (protection from cell death) was -7.92% (inactive).
In the case of `CCCC(=O)n1nc(NCc2ccc(OC)cc2)nc1NCc1ccc(OC)cc1`, the activation (protection from cell death) is reported as 2.21% (inactive).
With `Cc1ccc(NC(=O)c2cccs2)cc1S(=O)(=O)N(C)C` the activation (protection from cell death) was 1.75% (inactive).
For `Cc1cccc(NC(=O)c2nc[nH]c2C(=O)NCC(=O)OCc2ccccc2)c1`, the activation (protection from cell death) was -9.45% (inactive).
With `CC(=O)Nc1nc2c(s1)C(=O)NCC(C)(C)C2` the activation (protection from cell death) was 0.16% (inactive).
With `COc1ccc(-n2c(SC)nc(O)cc2=O)cc1` the activation (protection from cell death) was 0.231% (inactive).
With `O=S(=O)([N-]c1nc2ccccc2nc1-[n+]1ccc(Cc2ccccc2)cc1)c1ccc(Br)s1` the activation (protection from cell death) was -3.84% (inactive).
With `CC(C)CCN1C(=O)c2ccc(C(=O)Nc3cccc(S(N)(=O)=O)c3)cc2C1=O` the activation (protection from cell death) was -1.31% (inactive).
In the case of `O=C(Cc1cccc2ccccc12)NNC(=O)Nc1ccc(Cl)cc1`, the activation (protection from cell death) is reported as 7.05% (inactive).
For `C=C(C)COc1ccc(-c2nc(N)ncc2-c2ccccc2OC)c(O)c1`, the activation (protection from cell death) was 1.21% (inactive).
With `COc1ccc(OCc2cn3c(C)cc(C)nc3n2)cc1` the activation (protection from cell death) was 1.17% (inactive).
With `CCNc1nc(NCC)nc(N/N=C/c2ccc(O)c(OC)c2)n1` the activation (protection from cell death) was 22.3% (inactive).
In the case of `COC(=O)C1CCN(CC(N)=O)CC1`, the activation (protection from cell death) is reported as 1.78% (inactive).
